Reference: publication PMC7819943, “Rice protein-binding microarrays: a tool to detect cis-acting elements near promoter regions in rice”
The full ranking holds about 68,000 sequences; the median of “fluorescence intensity (a.u.)” is about 9,100, and the highest 2% start at about 16,000. Shown is part of a subset that was picked to be rich in the highest values.

target: OsWRKY34 (Oryza sativa, UniProt Q0JBA9 1-250); test: protein-binding microarray (RPBM); PBS, 2% BSA, 51.3 ng/ul salmon testes DNA, 50 uM zinc acetate, 200 nM TF, 25 C, 1 h; high values mean tight binding; conditions: protein: recombinant; tags: N-terminal polyhistidine and DsRed monomer fusion (pET32a); label: CyDye5-dUTP incorporated in the synthesized complementary strand; 3' TTTTT single-stranded linker to array surface; dsDNA, one strand shown
In short: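 Transcription factors were made in E. coli BL21-CodonPlus as N-terminal fusions to a polyhistidine tag and DsRed, then purified on Ni–NTA. After primer extension with Cy5-dUTP and blocking with 2% BSA, a custom Agilent array was exposed for 1 h at 25 °C to 200 nM protein in PBS, 2% BSA, salmon testes DNA and 50 µM zinc acetate. Washed arrays were scanned on an Axon 4000B, and the binding signal is per-feature fluorescence intensity in arbitrary units.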

OsWRKY34, sequence (Q0JBA9 entry or part of it): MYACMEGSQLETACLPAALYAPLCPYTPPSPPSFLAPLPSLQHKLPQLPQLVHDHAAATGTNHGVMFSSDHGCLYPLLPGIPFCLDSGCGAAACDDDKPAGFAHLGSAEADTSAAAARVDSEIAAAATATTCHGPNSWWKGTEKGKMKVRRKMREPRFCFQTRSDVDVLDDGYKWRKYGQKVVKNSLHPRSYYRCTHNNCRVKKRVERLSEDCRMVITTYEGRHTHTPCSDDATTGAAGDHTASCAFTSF

First: GCTTCCGCCGCCGCGTCTTCTCGCCCTCGACTCCGCTCTCCGGAGTCACCTAGTGCAG
Second: GCATAACTAATGGTCTGTTTACTTTGATGGCATTTTCAATCGGAGTCACCTAGTGCAG
The binding signal of the first is higher: 14700 fluorescence intensity (a.u.) for the first, 9570 fluorescence intensity (a.u.) for the second.

First: CCTCAACCGTGACTCAGTTATTCAGTTCGACACCCAGCCGCGGAGTCACCTAGTGCAG
Second: TTGCATTTGAAGACATGTAGTGTGTAGGGTGGGTTCTATTCGGAGTCACCTAGTGCAG
The binding signal of the first is lower: 8070 fluorescence intensity (a.u.) for the first, 13500 fluorescence intensity (a.u.) for the second.

Going from “GCATTTCCAGGCCCACGGAAGCCACGCTTCTTCTCCAGCGCGGAGTCACCTAGTGCAG” to “TCTGTTGTGCTCTTTCGTGTGATAGATCGATTTTTTGATTCGGAGTCACCTAGTGCAG”, the binding signal rises from 8060 fluorescence intensity (a.u.) to 10600 fluorescence intensity (a.u.).

Compared with “AGGGAATTTCCCGTTCTTGCGCTCCTGGATTTCTTGCCCACGGAGTCACCTAGTGCAG”, “CTCTCTCTGTTTCGGCCTCTCATACTCACTCCTCGGCTTCCGGAGTCACCTAGTGCAG” is higher in binding signal: 9560 fluorescence intensity (a.u.) for the first, 11100 fluorescence intensity (a.u.) for the second.

Going from “AGTCCCAAGTCACAACTGACAACAAGGCAACTACTACTACCGGAGTCACCTAGTGCAG” to “ACTTTGATCATAAAATGAGTTACTCTTACTTTCTTTTATTCGGAGTCACCTAGTGCAG”, the binding signal rises from 8360 fluorescence intensity (a.u.) to 8920 fluorescence intensity (a.u.).

Compared with “CTCTCATCCGATTCCTGCGTTTTTCCTGTGGTTCAATCATCGGAGTCACCTAGTGCAG”, “CTCATCCGATTCCTGCGTTTTTCCTGCGCTCCAATCAAACCGGAGTCACCTAGTGCAG” is lower in binding signal: 17900 fluorescence intensity (a.u.) for the first, 9990 fluorescence intensity (a.u.) for the second.

First: GATTTAGTTTTAGTTTTTGTTTTTTTCCCACTTGGTTCTTCGGAGTCACCTAGTGCAG
Second: TATGCCTATCTGAATTGGTTACTGTTCGTTTTTCCACTTACGGAGTCACCTAGTGCAG
The binding signal of the first is lower: 9450 fluorescence intensity (a.u.) for the first, 10800 fluorescence intensity (a.u.) for the second.

Going from “ACTGTTCGTTTTTCCACTTAAGTTCTGCTTGGTTTTTTTTCGGAGTCACCTAGTGCAG” to “CTCTCTCATCTGATTCTTGCGTTTTTCCTGTGGTCCAATCCGGAGTCACCTAGTGCAG”, the binding signal falls from 16600 fluorescence intensity (a.u.) to 12000 fluorescence intensity (a.u.).

Compared with “CTCCCTCCCACTCCCCTTTTCGTAATTCCTTCCGCGCTTTCGGAGTCACCTAGTGCAG”, “TACTCTCTCTGTCCCCTTTTGTTTTTTTTCCTGTATACTGCGGAGTCACCTAGTGCAG” is higher in binding signal: 8150 fluorescence intensity (a.u.) for the first, 8690 fluorescence intensity (a.u.) for the second.

First: ATCACCTTCACGTTCCGAGATGTGGCACGAATCCCGAGGACGGAGTCACCTAGTGCAG
Second: AATCGCTTTCTCTCTCTTCTTCCTTGCTCTCTCATACAACCGGAGTCACCTAGTGCAG
The binding signal of the first is lower: 8070 fluorescence intensity (a.u.) for the first, 10200 fluorescence intensity (a.u.) for the second.

Going from “ATATACAGATTTCGATCGGCGACGTTAGTGATCAGCTGGGCGGAGTCACCTAGTGCAG” to “TCGTTTGATGCGATTTCGGCGGCGATCACCACCACCACCACGGAGTCACCTAGTGCAG”, the binding signal falls from 35200 fluorescence intensity (a.u.) to 8160 fluorescence intensity (a.u.).

Compared with “GAAGCTGGGTTATACTTTCACCATTTTTTTACTCGATCGACGGAGTCACCTAGTGCAG”, “AGGATTTTTTTTTTGTCAACGTATTTCTATTACCTGCTGTCGGAGTCACCTAGTGCAG” is higher in binding signal: 8460 fluorescence intensity (a.u.) for the first, 9630 fluorescence intensity (a.u.) for the second.

Compared with “TCTGTTATATTTACTATCCATACTATACGTGTAAATTTTACGGAGTCACCTAGTGCAG”, “TATTCTTTCTCACGTAACGATTTTTTTTCATCATTAAGTTCGGAGTCACCTAGTGCAG” is lower in binding signal: 10200 fluorescence intensity (a.u.) for the first, 8230 fluorescence intensity (a.u.) for the second.

Compared with “GTCCTTAACGACGTCGTTGACTTTTCACATAACATTATACCGGAGTCACCTAGTGCAG”, “CCGTATTTTAATGCACGACACCTTTGACTTTTTGATAAACCGGAGTCACCTAGTGCAG” is lower in binding signal: 17300 fluorescence intensity (a.u.) for the first, 9990 fluorescence intensity (a.u.) for the second.

Compared with “AGTCTTTTTTCATCACATTAACCTATTATACACACATAACCGGAGTCACCTAGTGCAG”, “CTACCTCTATATTTTAATTTTAATGTATGACGTCGTTGACCGGAGTCACCTAGTGCAG” is higher in binding signal: 9110 fluorescence intensity (a.u.) for the first, 11100 fluorescence intensity (a.u.) for the second.

Going from “TATATTTTAATATTTTAATGTATGACGTCGTTGACTTTTTCGGAGTCACCTAGTGCAG” to “CCGTATTTTAATATATGACGTCGTTGACTTTTTAACCAACCGGAGTCACCTAGTGCAG”, the binding signal rises from 13800 fluorescence intensity (a.u.) to 27300 fluorescence intensity (a.u.).

First: ATTTTTTAAGTGTACGTTGTTGTTGACTTTTTTTATTAACCGGAGTCACCTAGTGCAG
Second: CTAGTCCTTCGTTTGAGTCCTTATATAACATTGATAGTACCGGAGTCACCTAGTGCAG
The binding signal of the first is higher: 14400 fluorescence intensity (a.u.) for the first, 8500 fluorescence intensity (a.u.) for the second.

Going from “TCCGTATTTTAATTAACGACGTCGTTGACTTTTTAACCACCGGAGTCACCTAGTGCAG” to “TATTTACTTTATTTCCTCCATTTATGTCGTTTTAGTTTTGCGGAGTCACCTAGTGCAG”, the binding signal falls from 24200 fluorescence intensity (a.u.) to 9590 fluorescence intensity (a.u.).

First: CCTCCTTTGTTCTTGCTCCTCTTTGCACGCAAAGAATCGGCGGAGTCACCTAGTGCAG
Second: TTGTTGTTTTTCGGTACTGTTGATTGAATTAGTGTTATGTCGGAGTCACCTAGTGCAG
The binding signal of the first is higher: 9110 fluorescence intensity (a.u.) for the first, 8120 fluorescence intensity (a.u.) for the second.

First: ACCTGACTAGCAAGCAACAATCATGTAACTTTTCACCTTTCGGAGTCACCTAGTGCAG
Second: TCCCAGCAAATGCAACGCTCGTACTCCTCGCATCAACAGCCGGAGTCACCTAGTGCAG
The binding signal of the first is lower: 8070 fluorescence intensity (a.u.) for the first, 8210 fluorescence intensity (a.u.) for the second.

Going from “TTGTTTCCTATACTTCCTACCAAATGTTCTGATTTTACTGCGGAGTCACCTAGTGCAG” to “GTTATAGCGCATCTATCAATCGTACTAAATTTCATTGTCCCGGAGTCACCTAGTGCAG”, the binding signal falls from 9520 fluorescence intensity (a.u.) to 8450 fluorescence intensity (a.u.).

With “GTCATACCACCTTACTTTTTACGTTTGAATCACCATTCTACGGAGTCACCTAGTGCAG” the binding signal was 10900 fluorescence intensity (a.u.).
